Shown are actives, neighbours in structure and some others; about 10% of the full set was active somewhere.
KinaseGlo FLuc = blocks Kinase-Glo luciferase, a counter-screen artifact. Q27757. Potency, µM (series often up to 38.3 µM), for inactives: at the top dose activity change, negative = inhibition, usual class: inhibitors. 0.28% of 200,000 active. Kinase-Glo luciferase, ATP luminescence, 8 min; active means well fitted inhibition curve with a large enough effect; inconclusive means small, poorly fitted or top-dose-only effect; further: potency means the concentration at half of the fitted maximal effect; nearly all actives have a fitted effect of over 60% in size
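Compound is pinned into ATP-containing buffer (10 uM ATP, imidazole pH 7.2, 7 mM MgCl2). Kinase-Glo luciferase reagent is then added. Light output is recorded following an 8-min room-temperature incubation.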
IMPase inh = cell-permeable inhibitors of inositol monophosphatase (IMPase); inhibition (IP1 accumulation), % at 46.1 µM; 120,000 tested, under 10 active; CHO-M1 cells, IP1 accumulation, HTRF TR-FRET ratio; AID 901; P97697; active means well fitted curve in the direction sought with a large enough effect in the signal ratio, not every such curve was filed as active; inconclusive means small, poorly fitted or top-dose-only effect, or a change in a side signal; inactive means no such curve, though single readings can be large or run the other way; the % refers to the signal ratio;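 further: cells stimulated with carbachol in lithium chloride buffer; plate controls were DMSO basal wells for no effect and reference inhibitor wells for full effect; higher means more IMPase inhibition seen as more IP1 and lower FRET ratio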
Target sequence (P97697 whole entry, looked up): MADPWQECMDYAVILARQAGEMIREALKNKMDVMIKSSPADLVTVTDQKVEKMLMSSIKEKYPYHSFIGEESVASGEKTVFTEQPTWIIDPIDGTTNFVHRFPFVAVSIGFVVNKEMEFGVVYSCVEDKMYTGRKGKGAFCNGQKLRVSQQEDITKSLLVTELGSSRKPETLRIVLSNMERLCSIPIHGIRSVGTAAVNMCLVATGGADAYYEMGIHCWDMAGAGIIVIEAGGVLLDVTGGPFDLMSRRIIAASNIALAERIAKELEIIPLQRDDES
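Elevated IP1 in lysates lowers TR-FRET signal (665/620 ratio and 620 channel reported). Cells were CHO-M1, given carbachol (50 uM as added) plus 50mM LiCl, pH 7.4, 30 min, 37C; compounds titrated up to 46 uM; AC50 by Hill equation.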
ALDH1A1 block = blocks purified human ALDH1A1 activity | P00352 | Purified ALDH1A1, NADH fluorescence, propionaldehyde substrate | Potency, µM (top dose mostly 75.3 µM), without a hit: top-dose activity, negative = inhibition, usual class: inhibitors | 7.3% of 220,000 active;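 further: potency means the concentration at half of the fitted maximal effect; plate controls were no enzyme wells and a reference inhibitor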
HPGD inh = blocks human HPGD enzyme activity; AID 894; P15428; Potency, µM, without a hit: top-dose activity change, negative = inhibition, usual class: inhibitors; 4.3% of 150,000 active; purified HPGD, NADH fluorescence kinetic, PGE2 substrate; further: potency means the concentration at half of the fitted maximal effect
Target sequence (P15428 whole entry, looked up): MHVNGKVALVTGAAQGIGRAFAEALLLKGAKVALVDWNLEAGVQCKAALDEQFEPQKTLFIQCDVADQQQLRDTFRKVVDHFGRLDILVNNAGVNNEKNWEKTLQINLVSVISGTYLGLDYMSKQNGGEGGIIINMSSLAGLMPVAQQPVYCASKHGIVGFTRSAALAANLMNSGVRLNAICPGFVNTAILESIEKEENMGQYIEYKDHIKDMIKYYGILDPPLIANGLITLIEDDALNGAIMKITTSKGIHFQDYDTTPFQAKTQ
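20 nM HPGD preincubated 15 min at room temperature with compound in 50 mM Tris-HCl pH 8, 0.01% Tween 20. Started with 1 mM NAD+ and 30 uM prostaglandin E2; NADH fluorescence (360/450 nm) read 5 times over 30-s intervals, last minus first.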
PNC assembly inh = blocks assembly of the perinucleolar compartment. PC3M PTB-GFP, PNC prevalence imaging, 16 h; hits give low values. activity change (PNC), negative = inhibition, % at 10 µM. 3.1% of 140,000 active;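 active means readout at or below -70, meaning at least 70% loss of cells showing the perinucleolar compartment, a nuclear body marking cancer cells; inconclusive means readout between -30 and a set limit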;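 further: plate controls were DMSO wells for no effect and camptothecin positive control wells for full effect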
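Read-out is percentage of cells bearing a perinucleolar compartment, from automated 20x imaging of fixed, Hoechst-stained PC3M PTB-GFP cells. Cells were seeded 4 h, then exposed 16 h to compound (23 nl of library stock) in duplicate plates.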
Lamin A splicing = LMNA splicing modulation. HeLa LMNA splicing GFP/RFP minigene ratio, 48 h. Potency, µM (titrated, usually from 46.1 µM), inactives show at the top dose ratio change, negative = inhibition, hits mostly inhibitors. 0.01% of 200,000 active. AID 1487; active means well fitted inhibition curve with a large enough effect in the signal ratio, with a control signal flat, not every such curve was filed as active; inconclusive means small, poorly fitted or top-dose-only effect, or effect the other way, or a change in a side signal; the % refers to the signal ratio; further: potency means the concentration at half of the fitted maximal effect
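S3 HeLa cells stably expressing lamin A-EGFP splicing minigene plus DsRed2, 600 cells/well, 48 h compound exposure at 37C. Laser-scanning cytometry; analysed as GFP (500-530 nm)/RFP (575-640 nm) total intensity ratio; 0.5% DMSO vehicle.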
The depositor's hits bear a star; ? = inconclusive; · = no result given; [ ] = remark or other dose. Unless noted, the call rests on the fitted dose curve; in most records, active means well fitted inhibition curve with a large enough effect (not every such curve was filed as active); inconclusive means small, poorly fitted or top-dose-only effect, or another doubt; inactive means no such curve, though single readings can be large or run the other way. Unless noted, on the % scale 0 is the no-effect control and ±100 the full control effect.

SMILES | KinaseGlo FLuc | IMPase inh | ALDH1A1 block | HPGD inh | PNC assembly inh | Lamin A splicing
CC[C@@]1([N+](=O)[O-])C[C@H]2C=C[C@@H]1C2 | -3.1%[7.66 µM] | · | 10.1%[13.5 µM] | -9.5% | · | ·
COc1cc2c(cc1NC(=O)CSc1nnc(COc3ccc(Cl)cc3)n1C)oc1ccccc12 | -2.2% | 9.0 | 9.6% | -12.9% | -8.8 | -1.3%
Cc1cccc(-n2c(-c3csc(C)c3C)n[nH]c2=S)c1 | -4.2% | · | -13.2% | 10µM* | 15.8 | 3.8%
COc1ccc(C2=C(C)C(=O)N(Cc3ccc(C(=O)NCc4cccc(C)c4)cc3)S2(=O)=O)cc1 | · | · | · | · | · | -9.1%[46 µM]
COc1cc(-c2nc(-c3ccc4c(c3)[nH]c(=O)n4C)no2)cc(OC)c1OC | · | · | · | · | · | -2.8%[46 µM]
Cc1ccccc1-n1c(C)cc(/C=N/NC(=O)c2ccncc2)c1C | -3.8% | 4.0 | 31.6µM* | -17.4% | -3.3 | 10.0%
COc1ccc(OC)c(/C=N/Nc2nncn2/N=C/c2cc(OC)ccc2OC)c1 | -7.0% | · | ? | -9.7% | 47.0 | ?
COc1cccc([C@@H]2Oc3ccc(OC)cc3C(=O)[C@H]2OC(=O)NC2CCCC2)c1 | -0.5% | · | ? | -6.2% | · | ·
CSc1nnc2[nH]c(=O)cc(C)n12 | · | · | · | · | · | 8.4%[46 µM]
C=CCSc1n[nH]c(-c2ccc(OCCCC)cc2)n1 | 0.6% | 14.3 | 0.0% | 15.8µM* | 21.5 | ?
S=C(NN=C(C1CC1)C1CC1)Nc1ccccc1 | -1.4% | 6.2 | 25.1µM* | -7.6% | 22.4 | -9.5%
CCCOc1ccc(N2C(=O)CC(SC(=NC)Nc3ccc(F)cc3)C2=O)cc1 (stereo not given) | -3.7% | -6.4 | 1.8% | -9.7% | 29.8 | -6.1%
Cc1ccc(NC(=O)CNc2cccc(C)c2C)c(C)c1 | 2.8% | 16.4 | 8.91µM* | 31.6µM* | -17.3 | 1.8%
COCCN1CC(O)=C(c2nc3ccccc3c(=O)[nH]2)C1=N | 3.2% | -5.6 | ? | ? | -100.0* | -3.1%
O=C(N/N=C\c1ccc2c(c1)CCC2)c1ccccc1O | -6.4%[7.66 µM] | · | 2.3%[13.5 µM] | -8.4% | · | ·
Cc1cc2cc(CNC(=O)c3ccc4c(c3)OCO4)ccc2[nH]1 | -2.1% | 9.1 | 35.5µM* | 20µM* | ? | ?
Cc1nc(SCC(=O)c2cccs2)c2oc3ccccc3c2n1 | -4.4% | -0.2 | 1.8% | 12.6µM* | 30.6 | ?
O=C(Cc1nc2ccccc2[nH]1)c1ccc([N+](=O)[O-])cc1 | · | · | 17.8µM* | · | · | ·
CCc1ccccc1NC(=O)c1ccc(-n2c(C)ccc2C)cc1 | -1.4% | 11.8 | -8.4% | 15.8µM* | ? | ?
CC(C(=O)OCC(=O)c1ccccc1)N1C(=O)C2C3CCC(C3)C2C1=O (stereo not given) | 3.0% | · | -1.0% | · | · | -1.5%[46 µM]
O=C1CC(NCc2ccncc2)C(=O)N1c1ccccc1 (stereo not given) | -1.1% | 0.8 | ? | -5.4% | 31.0 | -4.1%
CCCc1nc(SCC(=O)c2ccc(F)cc2)c2ccccc2n1 | 0.4% | · | 17.8µM* | · | · | ·
CC(=O)c1ccc(N2C(=O)N(Cc3ccccc3C#N)c3ccccc3S2(=O)=O)cc1 | · | · | · | · | · | 0.5%[46 µM]
S=c1[nH]nc(-c2ccc(Br)cc2)n1Cc1ccco1 | 2.8% | -8.1[1.84 µM] | ? | 25.1µM* | ? | -1.1%
COc1ccc(C(=O)CSc2n[nH]c(-c3ccco3)n2)cc1 | -0.8% | 5.7 | -6.1% | 3.55µM* | -107.0* | 23.1%
COC(=O)N/N=C\c1cccc(OC(=O)c2cccs2)c1 | -1.9% | · | -8.1% | · | · | ·
N#Cc1c(N)c(C(=O)c2ccccc2)n2c1CCCC2 | -3.4% | 7.0 | -19.6% | -9.7% | 11.0 | -13.9%
CCOC(=O)/C(C(=O)Nc1ccccc1Br)=C1/NC(C)(C)Cc2ccccc21 | -1.0% | · | 28.2µM* | -12.6% | 44.7 | -1.2%
CCOc1ccc2c(c1)sc(N)[n+]2Cc1cc(C)cc2cccnc12 | 2.2% | 20.6 | -7.4% | -11.0% | -84.6* | ?
COC(=O)CN1C(=O)N/C(=C/c2cc3c(cc2OC)OCO3)C1=O | 0.9% | · | 7.94µM* | · | · | ·
